In PubChem BioAssay (NCI):
Several values for one entry are separate records, joined by “and”; a condition that tells them apart may be missing. Identical values can stand only once. Compounds without any hit were thinned out: in the full panel of roughly 83,000, 20% have a hit.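 For each line, cells grew in 96-well plates with the test compound present at a single concentration for 48 hours.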 Activity calls are given as the source filed them. How the source made its calls: active means growth percent below 10; inactive means the rest.

system: MDA-MB-468 breast; experiment: NCI-60 one-dose screen, 48 h (100 = growth as untreated, 0 = no growth, -100 = all killed); conditions: 10 µM unless noted

Structure (SMILES)	growth
COc1ccc2c(O)c(/C=C3\N=Nc4ncccc43)oc2c1C[C@H]1CCNC[C@H]1F	-39% (active)
Cc1ncc(C(=O)Nc2ccc(CN3CCN(C)CC3)c(C(F)(F)F)c2)cc1C#Cc1c(N)ncc2ccc(F)cc12	48.2% (inactive)
OC(CSc1ccccc1)CN1CCN(c2cccc(Cl)c2)CC1 (stereo not given)	96.8% (inactive)
O=C(Nc1ccc(-n2ccc3c(NC(=O)c4ccccc4)nccc32)cc1)c1ccc(N2CCOCC2)c(C(F)(F)F)c1	42.7% (inactive)
Cc1ccc(-c2cc3nc(C(Cl)Cl)nc(-c4ccco4)n3n2)cc1	-41.3% (active)
O=C1CSC2=NCCN12	105% (inactive) and 100% (inactive)
N#CCCN(CCCN1CCOCC1)CN1C(=O)c2ccccc2C1=O	92.2% (inactive)
COc1ccccc1-n1c(-c2sc(NC(C)=O)nc2C)n[nH]c1=S	124% (inactive)
CN1CCN(Cc2ccc(NC(=O)c3[nH]ncc3Nc3ncnc4c3CCC4)cc2)CC1	9.05% (active)
CCOC(=O)C(=Cc1cccc(Br)c1)C(=O)OCC	31% (inactive)
CCCCn1c(=O)c(C2CNC(=O)c3ccccc3N2)cc2ccccc21 (stereo not given)	107% (inactive)
O=C(Nc1ncccc1OCc1ccccc1)NC1CCCCCC1	75.5% (inactive)
CCCCn1c(C)nc2ccc(Nc3nc(Cl)nc4nc[nH]c34)cc21	34.6% (inactive)
CC(=O)CC(=O)N(C)C	96.8% (inactive)
Brc1ccsc1Br	103% (inactive)
C=C1C(=O)O[C@H]2[C@H]1CC/C(Cn1cc(-c3ccc(F)cc3)nn1)=C\CC[C@@]1(C)O[C@@H]21	-53.1% (active)
Cc1cc(CC(C)CC(C)(C)C)n(O)c(=O)c1 (stereo not given) (tested in a mixture with another compound)	-7.41% (active)
Cc1ccc(/C=C/c2c(C(=O)/C=C/c3ccc(C(F)(F)F)cc3)c(C)nc3ccccc23)cc1	-57.4% (active)
COc1cc(-c2nc3cc(Cl)c(Cl)cc3[nH]2)ccc1OCC(=O)N=Nc1c(O)[nH]c2ccccc12	-86.3% (active)
Oc1ccc(N=Nc2nccs2)c(O)c1	48.5% (inactive)

Structure (SMILES)	growth
O=C(CNC1CCCCC1)Nc1ccc(-c2nc3ccccc3s2)cc1	35.9% (inactive)
O=C(N/N=C/c1cc(Cl)ccc1O)c1ccccc1Nc1ccnc(C(F)(F)F)c1	12.8% (inactive)
Nc1nc2c(c(=O)[nH]1)C1(C(=O)Nc3ccccc31)c1c(nc(N)[nH]c1=O)N2	101% (inactive)
CN(Cc1ccccc1)c1nc(Cl)c(C2CC(c3ccc(Cl)cc3)=Cc3[nH][nH]c(=O)c32)s1 (stereo not given)	106% (inactive)
CCN(CC)c1ccc2c(c1)Oc1nc(N)c(C#N)c(N)c1C2Sc1ccc(SC)cc1 (stereo not given)	-37.4% (active)
CCN(CC)CCCOc1ccc2ncnc(Nc3ccc(Oc4cccc(C(F)(F)F)c4)c(Cl)c3)c2c1	-64.7% (active)
COc1ccc2c(c1)[nH]c(=O)c1c3cc(C)c(C)cc3cn21	7.03% (active)
O=[N+]([O-])CC(O)c1ccccc1 (stereo not given)	98.7% (inactive)
COc1ccc2c(c1)c(CC(=O)[Se]C)c(C)n2C(=O)c1ccc(Cl)cc1	-11.6% (active)
COc1ccc2c(c1)nc(N)c1c3ccccc3cn21	58.5% (inactive)
CCOC(=O)/C=C1\S/C(=N\Nc2cc(=O)[nH]c3ccc(OC)cc23)N(c2ccccc2)C1=O	101% (inactive)
Cc1ccc(C)c2c(C)c(C(=O)Nc3cccc(-n4cccn4)c3)oc12	27.8% [50 µM] (inactive)
NCCSC(c1ccccc1)(c1ccccc1)c1ccccc1	8.69% (active)
O=C(/C(=C/c1ccc([N+](=O)[O-])cc1)SCc1ccc(F)cc1)c1ccc(Cl)cc1	76.4% (inactive)
COc1cc(-c2n[nH]nc2-c2ccccn2)cc(OC)c1OC	104% (inactive)
CCCN1CCN(c2ccc3nc(-c4ccc5nc(-c6cc(OC)c(OC)c(OC)c6)[nH]c5c4)[nH]c3c2)CC1	47.1% (inactive)
Clc1ccc(N2N=C(c3cccc(Nc4ccncc4)c3)CC2c2ccccc2)cc1 (stereo not given)	74.1% (inactive)
OCC(O)c1nc2ccc3[nH]ncc3c2c2c1CCCC2 (stereo not given)	-28.1% (active)
C#CCOc1cccc(Nc2ncnc3ccc(NC(=O)C=C)cc23)c1	-25.7% (active)
CCCCCCCCCc1cc(CN2CCCCC2)c(O)c(CN2CCCCC2)c1	40.4% (inactive)
